# Inconclusive results are not listed. Unmarked numbers belong to inactive results. Activity calls are given as the source filed them. The call rests on the fitted dose curve; in most records, active means well fitted inhibition curve with a large enough effect; inconclusive means small, poorly fitted or top-dose-only effect, or effect the other way; inactive means flat fitted curve, though single readings scatter.
# Molecular target: Lysosomal acid glucosylceramidase (Homo sapiens) (UniProt P04062)
# Sequence (P04062 whole entry, looked up): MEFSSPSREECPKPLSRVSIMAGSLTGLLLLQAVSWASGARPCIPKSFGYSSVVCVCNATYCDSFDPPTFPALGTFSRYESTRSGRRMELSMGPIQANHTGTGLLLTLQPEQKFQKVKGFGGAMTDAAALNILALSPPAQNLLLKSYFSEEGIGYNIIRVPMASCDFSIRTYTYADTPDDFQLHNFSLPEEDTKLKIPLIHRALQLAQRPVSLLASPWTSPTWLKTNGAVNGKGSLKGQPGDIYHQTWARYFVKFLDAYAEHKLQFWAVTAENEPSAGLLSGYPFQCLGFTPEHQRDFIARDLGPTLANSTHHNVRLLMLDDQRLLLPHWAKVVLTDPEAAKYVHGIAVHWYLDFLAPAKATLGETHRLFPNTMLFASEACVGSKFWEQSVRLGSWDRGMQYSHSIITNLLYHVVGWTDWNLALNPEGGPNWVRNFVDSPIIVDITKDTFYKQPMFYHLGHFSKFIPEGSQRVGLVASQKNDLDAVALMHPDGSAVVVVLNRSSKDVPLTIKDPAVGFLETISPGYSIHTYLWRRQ
# Experiment: qHTS Assay for Inhibitors and Activators of N370S glucocerebrosidase as a Potential Chaperone Treatment of Gaucher Disease: Activity in Non-Mutant Spleen Homogenate
# Settings: human spleen homogenate GC, 4MU-glucoside fluorescence; series mostly up to 57.5 µM; activity change, negative = inhibition: at the top concentration
# Text: NIH Chemical Genomics Center [NCGC] NIH Molecular Libraries Probe Production Centers Network [MLPCN] MLPCN Grant: MH086442-01 Assay Submitter (PI): Wei Zheng Glucocerebrosidase (GC) catalyzes the hydrolysis of beta-glucocerebroside to glucose and ceramide in lysosomes. Mutations in the glucocerebrosidase gene result in Gaucher disease, an autosomal recessive lysosomal storage disorder. Many of the mutations encountered in patients with Gaucher disease are missense alterations that may cause misfolding, decreased stability and/or mistrafficking of this lysosomal protein. […] These inhibitors include iminosugar analogs and three non-iminosugar inhibitors identified from a previous HTS of 62,000 compounds with the wild type recombinant enzyme. However, the enhancement of enzyme activity by the chaperone action of an enzyme inhibitor must be balanced against the direct inhibition of the enzyme. An enzyme activator could also function as a chaperone by binding to the enzyme and helping to correct its misfolding and mistrafficking. While activators for GC have not yet been identified, they may have better therapeutic potential than inhibitors. Therefore the discovery and development of chemical activators may provide a new strategy for the chaperone therapy. We have optimized a new assay using N370S mutant GC derived from the spleen of a Gaucher patient. […] In addition, the MLPCN compound library has expanded, which increases the chance of finding new and better probes. This confirmation assay tests for compound activity in spleen homogenate containing wildtype enzyme.
# NCGC Assay Protocol Summary: This is a fluorogenic enzyme assay with 4-methylumbelliferyl-beta-D-glucopyranoside as the substrate and wildtype glucocerebrosidase from human spleen homogenate as the enzyme preparation. Upon the hydrolysis of this fluorogenic substrate, the resulting product, […] which can be detected by a standard fluorescence plate reader. Data were normalized to the controls for basal activity (without enzyme) and 100% activity (with enzyme). The AC50 values were determined from concentration-response data modeled with the standard Hill equation. Assay buffer: 50 mM citric acid (titrated with potassium phosphate to pH 5.0), 100 mM potassium chloride, 10 mM sodium chloride, 1 mM magnesium chloride, 0.01% Tween-20. 1536-well assay protocol: (1) Add 2 ul/well of spleen homogenate (27 ug final) (2) Add 23 nL compounds in DMSO solution. The final titration was 0.5 nM to 58 uM. (3) Add 2 ul of substrate (1 mM final) (4) Incubate at 37C for 40 min. (5) Add 2 ul stop solution (1M NaOH and 1M Glycine mixture, pH 10) (6) Detect the assay plate in a ViewLux plate reader (PerkinElmer) with Ex=365 nm and Em=440nm. Keywords: Glucocerebrosidase, beta-glucosidase, Gaucher Disease, pharmacological chaperone, chaperone therapy, high throughput screening, glucocerebrosidase inhibitor, MLSMR, MLSCN, NIH Roadmap, qHTS and NCGC
SMILES,Potency,"activity change, negative = inhibition"
NS(=O)(=O)c1ccc(S(=O)(=O)N2CCN(c3nc(-c4cccs4)nc4ccccc34)CC2)cc1,5010 nM (active),
CC(C)(C)C(=O)OCCNc1nc(-c2ccccc2)nc2ccccc12,2240 nM (active),
CC(C)C(C)NC(=O)CSc1nc2scc(-c3ccco3)c2c(=O)n1-c1ccccc1 (stereo not given),,6.76%
N#Cc1ccc(S(=O)(=O)N2CCN(c3nc(-c4cccs4)nc4ccccc34)CC2)cc1,2510 nM (active),
O=S(=O)(c1ccc(Cl)cc1)N1CCN(c2nc(-c3cccs3)nc3ccccc23)CC1,1000 nM (active),
O=S(=O)(c1ccc2c(c1)OCCO2)N1CCN(c2nc(-c3cccs3)nc3ccccc23)CC1,447 nM (active),
O=S(=O)(c1ccccc1C(F)(F)F)N1CCN(c2nc(-c3cccs3)nc3ccccc23)CC1,398 nM (active),
S=C(NCCCc1cnc[nH]1)NCCCN(Cc1ccc(Cl)c(Cl)c1)c1ccc(Br)cn1,355 nM (active),
Cc1cc(C)cc(N(CC(=O)NC2CCCCCC2)S(=O)(=O)c2c(C)[nH]c(=O)[nH]c2=O)c1,562 nM (active),
O=S(=O)(c1ccc2ccccc2c1)N1CCN(c2nc(-c3cccs3)nc3ccccc23)CC1,282 nM (active),

# From PubChem BioAssay AID2592 (National Center for Advancing Translational Sciences (NCATS), 2010)
